Bioassay records from PubChem.
Abeta yeast res: compounds reversing amyloid beta toxicity in yeast. yeast expressing A-beta42, growth rescue, OD600, 48 h; response scale: 0% DMSO, 100% iron-clioquinol control. Potency, µM (titrated, usually from 46.1 µM), hits mostly activators. 410,000 compounds, 0.063% hits; further: nearly all actives have a fitted effect of over 55% in size
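Yeast growth medium received pinned compounds, then yeast cells expressing toxic A-beta were added; plates incubated at 30 C for 48 hr. Growth read as absorbance at 600 nm, normalized to DMSO and equimolar FeCl3 plus clioquinol controls.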
FUS suppressor: FUS proteinopathy suppression in yeast; S. cerevisiae FUS-expressing, growth rescue, OD600, 24 h; Potency, µM (titrated, usually from 76.6 µM), usual class: activators; 390,000 compounds, 0.24% hits; further: nearly all actives have a fitted effect of over 55% in size
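Steps: raffinose overnight preculture; dilution to OD 0.005 in 2% galactose minimal medium; compound addition (concentration series); 24hr at 30C, 99% humidity; absorbance read at 600 nm.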
TDP-43 yeast inh: TDP-43 toxicity inhibition in yeast. Potency, µM (highest dose often 46.1 µM), actives largely listed as activators. TDP-43 expressing yeast growth rescue, BacTiter-Glo, 24 h. 410,000 compounds, 1.8% hits; further: nearly all actives have a fitted effect of over 50% in size
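Cell-based yeast growth screen: TDP-43 expression induced in galactose, inoculum OD600=0.02 after raffinose pregrowth to mid-log. Read-out BacTiter-Glo luminescence at 24 hr, 30 deg C; inhibition of toxicity seen as signal increase.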
Mito fusion yeast: blocks mitochondrial division or promotes mitochondrial fusion; Potency, µM (highest dose often 46.1 µM), usual class: activators; 320,000 compounds, 0.23% hits; S. cerevisiae fusion-defective mutant growth rescue, CellTiterGlo 48 h; further: nearly all actives have a fitted effect of over 45% in size
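Luminescent cell viability in 1536-well qHTS format served as the measure of rescued growth in ts fusion-mutant S. cerevisiae cultured on non-fermentable YPEG for 48 hours at 37C.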
aSyn yeast inh: rescues yeast growth from alpha-synuclein toxicity; AID 652106; Potency, µM (doses to about 46.1 µM), usual class: activators; 370,000 compounds, 0.14% hits; Yeast expressing alpha-synuclein, growth rescue, BacTiter-Glo, 24 h; further: nearly all actives have a fitted effect of over 65% in size
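Galactose-induced alpha-syn yeast (OD600=0.02, raffinose-pregrown) + pinned cpd, 24 hr, 30 deg C; growth by BacTiter-Glo luminescence. Growth restoration scores as activation.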
Of the large screens only hits and unclear results are named; the others gave an inactive call. In the library only some 2.2% were active in any assay of this set; here they are far more common. The call rests on the fitted dose curve; in most records, active means well fitted curve in the direction sought with a large enough effect; inconclusive means small, poorly fitted or top-dose-only effect, or another doubt; inactive means no such curve, though single readings can be large; an effect the other way counts as inactive or inconclusive.

COc1ccc(NC(=O)C2=C(C)Nc3ncnn3C2c2sccc2C)cc1 (configuration not stated)	none (no result: Mito fusion yeast)
CC(C)OCCCNC(=O)CCCn1c(SCC(=O)c2ccc(F)cc2)nc2c(sc3ccccc32)c1=O	none (no result: Mito fusion yeast, aSyn yeast inh)
COc1cc(SC)ccc1C(=O)OCC(=O)NC1CCCCC1	TDP-43 yeast inh inconclusive
COC1CCN(C(=O)c2cc(COc3cc(C)ccc3C)on2)CC1	none (no result: Mito fusion yeast)
CCN1C(=O)/C(=C\c2ccncc2)SC1=Nc1ccc(C)c(C)c1	TDP-43 yeast inh 14µM (no result: FUS suppressor)
CC(C)Oc1ccc(C(=O)OCC(=O)NC(=O)NC2CCCC2)cc1	Abeta yeast res inconclusive, TDP-43 yeast inh 20µM
O=c1oc2ccccc2cc1-c1csc(NN=C2CCCCC2)n1	FUS suppressor 13µM
O=C(Nc1nc(-c2ccccn2)cs1)c1ccc(F)c(S(=O)(=O)N2CCOCC2)c1	aSyn yeast inh inconclusive
O=C(CCC1N=C2c3ccccc3N=C(SCc3ccc(Cl)cc3)N2C1=O)NCCc1ccccc1 (configuration not stated)	FUS suppressor 32µM (no result: Mito fusion yeast, aSyn yeast inh)
Cc1cc(C(=O)Cn2nc(C(=O)O)c3ccccc3c2=O)c(C)n1-c1ccc(OC(F)F)cc1	FUS suppressor inconclusive
Cc1cccc2sc(NC(=O)C3CC3)nc12	TDP-43 yeast inh 11µM
Cc1ccc(NC(=O)CSc2nnc(COc3ccc(Cl)cc3)o2)cc1	none (no result: Mito fusion yeast, aSyn yeast inh)
COc1ccccc1CCNC(=O)Cc1c(C)c2cc3c(C(C)(C)C)coc3c(C)c2oc1=O	none (no result: Mito fusion yeast, aSyn yeast inh)
Cc1ccc(C(C)C)c(OCC(=O)Nn2c(C)nc3ccccc3c2=O)c1	TDP-43 yeast inh 14.1µM, Mito fusion yeast inconclusive
S=c1[nH]nc(Cc2sc(-c3ccccc3)nc2-c2ccccc2)o1	FUS suppressor inconclusive, TDP-43 yeast inh 12.6µM
COC(=O)c1ccc(CSc2nc3c([nH]c4ccccc43)c(=O)n2-c2cccc(OC)c2)o1	none (no result: Mito fusion yeast)
O=C(CN1C(=O)c2cccc3cccc1c23)Nc1ccccc1Br	none (no result: Mito fusion yeast, aSyn yeast inh)
COc1ccc(Nc2nc(N3CCOCC3)nc(N3CCOCC3)n2)cc1Cl	TDP-43 yeast inh 16µM
CCCCc1ccc(NC(=O)CN(C)CC(=O)Nc2ccccc2Cl)cc1	Abeta yeast res inconclusive, FUS suppressor 35µM
CCCN(CC1CC1)c1nc(C)nc(Nc2c(Cl)cc(Cl)cc2Cl)c1Cl	Mito fusion yeast 14.6µM
N/C(=N\OC(=O)c1ccc2ccccc2c1)c1ccccn1	none
Cc1ccc(NC(=O)c2cc(S(=O)(=O)NCCC3=CCCCC3)ccc2F)cc1	TDP-43 yeast inh 22.4µM (no result: FUS suppressor)
O=C(CSc1nc(=O)n2cc(Cl)ccc2n1)Nc1cccc2ccccc12	TDP-43 yeast inh 7.1µM
Cc1ccccc1-c1cccc2c3c([nH]c12)[C@@H]1C[C@H]2[C@@H](CN1CC3)[C@H](C)ON2C	none (no result: Abeta yeast res, TDP-43 yeast inh, Mito fusion yeast, aSyn yeast inh)
O=C(O)c1cccc2c1C(=O)c1ccc(-c3ccc(F)cc3OCc3ccccc3)cc1S2(=O)=O	none
O=C(Nc1cccc(-c2csc(Nc3ccccc3)n2)c1)c1ccccc1	TDP-43 yeast inh 6.3µM
Cc1cc(C)c2sc(N(Cc3cccnc3)C(=O)CCS(=O)(=O)c3ccccc3)nc2c1	none (no result: Mito fusion yeast, aSyn yeast inh)
COc1ccc(NC(=O)CN(C)S(=O)(=O)c2ccc3nc(C)sc3c2)cc1Cl	none (no result: Mito fusion yeast, aSyn yeast inh)
CCCCn1nnnc1C(c1ccccc1)N1CCN(c2ccc(C)cc2)CC1 (configuration not stated)	TDP-43 yeast inh 35.5µM (no result: Mito fusion yeast)
Cc1onc(-c2ccccc2)c1C(=O)N/N=C/c1ccc([N+](=O)[O-])s1	Mito fusion yeast 11.2µM (no result: FUS suppressor)
Cc1cc(-c2ccc(S(=O)(=O)Nc3ccccc3C)cc2)on1	none (no result: Mito fusion yeast, aSyn yeast inh)
O=[N+]([O-])c1ccc(NC(=S)N2CCc3ccccc32)cc1	Abeta yeast res inconclusive, TDP-43 yeast inh inconclusive
Cc1nc(N2CCCC2)ncc1C(=O)NCc1cccc(Cl)c1	TDP-43 yeast inh 14µM (no result: Mito fusion yeast, aSyn yeast inh)
O=C(O/N=C\c1ccc(N2CCOCC2)c([N+](=O)[O-])c1)c1ccccc1Cl	TDP-43 yeast inh 14µM (no result: FUS suppressor)
COC(=O)c1ccc2nc(-c3ccccc3)c(Cc3ccccc3OC)n2c1	TDP-43 yeast inh 35.5µM (no result: Mito fusion yeast)
CC(Oc1ccccc1)C(=O)Nc1ccc(C(=O)OCc2cc(=O)n3ccsc3n2)cc1 (configuration not stated)	FUS suppressor inconclusive, TDP-43 yeast inh 20µM (no result: Mito fusion yeast, aSyn yeast inh)
COc1ccc(CCNC(=O)CN2C(=O)COc3ccccc32)cc1OC	none (no result: Mito fusion yeast, aSyn yeast inh)
O=C(Nc1ccc(-c2csc(Nc3cccc(C(F)(F)F)c3)n2)cc1)c1ccccc1	none
CCOC(=O)c1nnsc1Nc1ccc(C)c(C)c1	TDP-43 yeast inh 11µM
Cc1cc(SCC2=NNC(=O)C2)c(Cl)cc1Cl	FUS suppressor 35.5µM, TDP-43 yeast inh inconclusive
COc1cccc(NC(=S)NC(C)c2ccc(OC)c(OC)c2)c1 (configuration not stated)	none
Clc1ccc(COn2c(-c3ccccc3)nc3ccccc32)cc1	TDP-43 yeast inh 18µM
